The text below walks through data of PubChem BioAssay AID623901 (Broad Institute, 2012).

Values joined by “and” are separate entries in the source; they are usually repeats but may differ in a detail not shown here. Equal values may be shown once. The campaign covered roughly 340,000 compounds. About 470 (0.14%) were called active. Shown is part of a subset that was picked to be rich in actives. A number with no mark means an inactive call.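 The calls were made as follows: active = mean activation of 30% or more, with every replicate also reaching 30%; inconclusive = mean activation of 30% or more but some replicate falls short; inactive = the rest.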

This assay can be described thus: small molecules raising miR-122 sensor signal – cell-based, Huh7 psiCHECK-miR122, Renilla luciferase, single point, primary screen (AID 623901).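 Also: 0% = median of neutral control wells and 100% = median of positive control wells; higher luciferase signal means stronger suppression of miR-122 activity.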 Particulars: 48 h, at 12.5 µM, hits give high values.
Take `C/C=C/c1ccc2c(c1)O[C@H](CN(C)Cc1ccccc1)[C@H](C)CN([C@@H](C)CO)S2(=O)=O`: the activation was -0.63%. For `O=C(Nc1cc(S(=O)(=O)Nc2ccc(Cl)cc2)ccc1O)c1ccc(F)cc1F` the value was -118%; for `Cc1noc(C)c1NC(=O)N(C)C[C@@H]1Oc2cc(C#CCC(C)C)ccc2S(=O)(=O)N([C@H](C)CO)C[C@@H]1C`, -3.73%; for `Cc1ccc(S(=O)(=O)N(C)C[C@H]2Oc3ccc(NC(=O)CCC(F)(F)F)cc3C(=O)N([C@@H](C)CO)C[C@H]2C)cc1`, -99.9%.

Turning to `CCC(=O)N(C)C[C@@H]1Oc2ncc(C#C[C@H](C)O)cc2C(=O)N([C@@H](C)CO)C[C@@H]1C`, the activation was -1.06%.

For the compound `CO[C@@H]1CN(C)C(=O)c2cc(NS(=O)(=O)CC(F)(F)F)ccc2OC[C@H](C)N(C)C[C@H]1C`, the activation is -2.27%. The figure for `C[C@@H]1CN([C@H](C)CO)C(=O)c2cc(C#CC3(O)CCCC3)cnc2O[C@H]1CN(C)Cc1ccncc1` is -9.22%. For `CCCNc1ncnc2sc(C)c(C)c12` the value was -122%. The figure for `C=CCNC(=O)c1ccccc1NC(=O)c1ccc(Cl)c(S(=O)(=O)Nc2cccc(C)c2C)c1` is -155%; for `COCC(=O)Nc1ccc2c(c1)OC[C@H](C)NC[C@H](C)[C@H](OC)CN(C)C2=O` it is -0.878%; for `CNC[C@H]1Oc2cc(-c3ccc(OC)cc3)ccc2S(=O)(=O)N([C@H](C)CO)C[C@@H]1C` it is -1.22%.

As to `OCC(O)C1OCOC(C(O)CO)C1O` (stereo not given), the activation was -93%.

As to `C[C@H]1CN([C@@H](C)CO)C(=O)c2cc(/C=C/c3ccccc3)cnc2O[C@H]1CN(C)Cc1cccc(C(=O)O)c1`, the activation is 8.03%. With `CCCN1C[C@@H](C)[C@@H](OC)CN(C)C(=O)c2ccc(NS(C)(=O)=O)cc2OC[C@@H]1C`, the activation is -0.143%. For `CCC(=O)N(C)C[C@@H]1Oc2ncc(C#Cc3cccnc3)cc2C(=O)N([C@@H](C)CO)C[C@@H]1C`, the activation is -1.27%. Take `C[C@H](CO)N1C[C@H](C)[C@@H](CN(C)C(=O)C2CC2)Oc2ncc(C#CC(C)(C)O)cc2C1=O`: the activation was 1.07%. The figure for `CN1C[C@@H]2[C@H](c3ccccc31)[C@@H](CO)N2C(=O)Nc1ccccc1` is 41.7% (active); for `CC(C)C#Cc1ccc2c(c1)O[C@H](CN(C)Cc1ccccn1)[C@H](C)CN([C@H](C)CO)S2(=O)=O` it is -14.1%; for `C[C@H](CO)N1C[C@H](C)[C@@H](CN(C)S(=O)(=O)c2ccccc2)Oc2ncc(C#Cc3ccccc3F)cc2C1=O` it is 1.81%. As for `COc1ccccc1CNc1nc(Nc2ccccc2Cl)c2sccc2n1`, the activation was 44.5% (active). For the compound `C[C@H](CO)N1C[C@H](C)[C@H](CN(C)S(=O)(=O)c2ccccc2)Oc2ncc(-c3cccc(C(F)(F)F)c3)cc2C1=O`, the activation was 11.3%. The figure for `COc1ccccc1-c1ccc2c(c1)O[C@H](CN(C)S(=O)(=O)c1ccc(C)cc1)[C@@H](C)CN([C@H](C)CO)S2(=O)=O` is 2.3%; for `O=C(/C=C(O)/C=C/c1ccc(O)cc1)/C=C/c1ccc(O)cc1` it is -140%. For `COCC#Cc1cnc2c(c1)C(=O)N([C@@H](C)CO)C[C@@H](C)[C@@H](CN(C)C(=O)Nc1ccc(OC)cc1)O2` the value was -2.9%; for `COc1ccccc1C#Cc1ccc2c(c1)O[C@@H](CN(C)Cc1cncnc1)[C@H](C)CN([C@@H](C)CO)S2(=O)=O`, 8.43%; for `C[C@H]1CN([C@@H](C)CO)C(=O)c2cc(C3=CCCCC3)cnc2O[C@@H]1CN(C)C(=O)c1ccc(F)cc1`, -3.28%. The figure for `CCC(=O)N(C)C[C@H]1Oc2cc(-c3cccc(C#N)c3)ccc2S(=O)(=O)N([C@@H](C)CO)C[C@@H]1C` is -7.09%. As for `CCCN(C)C[C@H]1Oc2ncc(-c3ccccc3OC)cc2C(=O)N([C@H](C)CO)C[C@H]1C`, the activation was -2.24%. The figure for `CCC(=O)Nc1ccc2c(c1)C(=O)N(C)C[C@@H](OC)[C@@H](C)CN(Cc1ccccc1OC)[C@H](C)CO2` is -2.97%; for `C[C@H](CO)N1C[C@H](C)[C@H](CN(C)CC2CCCCC2)Oc2c(NC(=O)c3cnccn3)cccc2C1=O` it is -119%.

Turning to `C[C@@H](O)C#Cc1cnc2c(c1)C(=O)N([C@@H](C)CO)C[C@H](C)[C@H](CN(C)Cc1cncnc1)O2`, the activation was 3.47%. The figure for `COc1ccc(C#Cc2cnc3c(c2)C(=O)N([C@@H](C)CO)C[C@H](C)[C@@H](CN(C)CC2CCOCC2)O3)cc1` is 0.272%. The figure for `CO[C@H]1CN(C)C(=O)c2cc(NC(C)=O)ccc2OC[C@H](C)N(C(=O)CN(C)C)C[C@@H]1C` is -4.03%; for `COCC#Cc1cnc2c(c1)C(=O)N([C@@H](C)CO)C[C@H](C)[C@@H](CN(C)Cc1ccccc1)O2` it is -2.07%. For `O=C(NC(Nc1nc2ccc([N+](=O)[O-])cc2s1)(C(F)(F)F)C(F)(F)F)c1ccccc1` the value was 45.7% (active); for `COCC#Cc1cnc2c(c1)C(=O)N([C@@H](C)CO)C[C@@H](C)[C@@H](CN(C)C(=O)Nc1ccccc1OC)O2`, 1.08%. With `C/C=C/c1ccc2c(c1)O[C@@H](CN(C)C(=O)Cc1ccccn1)[C@@H](C)CN([C@H](C)CO)S2(=O)=O`, the activation was -0.361%.

On to `C[C@H](CO)N1C[C@H](C)[C@@H](CN(C)Cc2cncnc2)Oc2cc(-c3ccccc3)ccc2S1(=O)=O`, for which the activation is -27.5%.

For the compound `CCC(=O)N(C)C[C@@H]1Oc2ncc(C#CCC3CCCC3)cc2C(=O)N([C@@H](C)CO)C[C@H]1C`, the activation is 7.03%. Turning to `C[C@@H]1CN([C@@H](C)CO)S(=O)(=O)c2ccc(C#CCC3CCCC3)cc2O[C@H]1CN(C)C(=O)CC1CC1`, the activation was -4.63%. Regarding `COc1ccccc1-c1cnc2c(c1)C(=O)N([C@H](C)CO)C[C@H](C)[C@H](CN(C)C(=O)CN(C)C)O2`, the activation was -1.92%.

For `CCCC#Cc1ccc2c(c1)O[C@@H](CN(C)C(=O)CC)[C@@H](C)CN([C@H](C)CO)S2(=O)=O`, the activation is -16.6%. The figure for `CSc1ccc(S(=O)(=O)NC2CCCCC2)cc1` is -102%. For `C[C@H]1CN([C@@H](C)CO)C(=O)c2cc(C3=CCCCC3)cnc2O[C@@H]1CN(C)C(=O)Cc1ccccc1` the value was -4.91% and -1.39%; for `CCCC#Cc1cnc2c(c1)C(=O)N([C@H](C)CO)C[C@H](C)[C@@H](CN(C)Cc1ccccc1)O2`, 2.96%.
